Drawing on PubChem BioAssay (Tox21), this text covers outcome, Potency and activation for 15 compounds.

Records with an inconclusive call do not appear. Entries that show only a call come without a potency. The source made the active and inactive calls. Calls come from the whole dose curve; as a rule, active = well fitted curve in the direction sought with a large enough effect in the repeat runs; inconclusive = weak or mixed curves; inactive = no such curve, though single readings can be large; an effect the other way counts as inactive or inconclusive.

One assay is described as follows: qHTS assay to identify small molecule antagonists of the retinoic acid receptor (RAR) signaling pathway (AID 1159552; note: nearly all actives have a fitted effect of over 50% in size). The settings on record: C3RL4 RARE luciferase reporter, retinol-stimulated, 6 h; series mostly up to 92.4 µM. Put shortly:
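Cells of the C3RL4 line were seeded, incubated overnight, then dosed with compounds in DMSO followed immediately by retinol (1 uM final). Six hours later luciferase detection reagent went in; signal was measured after 30 min at RT.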
(qHTS replaces the single test concentration by a dilution series.)
With `CCCOC(=O)C(C)O` (configuration not stated), the outcome was inactive.

Take `CCOCCOCCOCC`: the compound was called inactive.

In the case of `COc1ccc(-c2cc(=O)c3c(O)cc(O[C@@H]4O[C@H](CO[C@@H]5O[C@@H](C)[C@H](O)[C@@H](O)[C@H]5O)[C@@H](O)[C@H](O)[C@H]4O)cc3o2)cc1O`, the result was inactive.

Consider `CC(C)C(=O)OCCc1ccccc1`, for which the compound was classed as inactive.

The next assay is described as follows: qHTS assay to identify small molecule agonists of the retinoic acid receptor (RAR) signaling pathway (AID 1159553). The settings on record: C3RL4 RARE luciferase reporter, agonist, 6 h; series mostly up to 73.3 µM. The method, boiled down: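 Quantitative high-throughput format: the Tox21 10K library was tested on C3RL4 RARE-luciferase cells for 6 hr at 37 C and 5% CO2, with luminescence measured after a 30 min room-temperature reagent step.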
In the case of `CCOc1cc([N+](=O)[O-])c(OCC)cc1N1CCOCC1`, the Potency result was “inactive”.

For `O=S(O)(O)=S`, the activation is -0.738% [at 8.36 µM] (inactive).

As for `Brc1ccc(-c2ccccc2)cc1`, the Potency entry was “inactive”.

For the compound `CN1C(C)(C)CCCC1(C)C`, the Potency result is “inactive”.

For the compound `CC(=C(CCOC(=O)C(C)C)SSC(CCOC(=O)C(C)C)=C(C)N(C=O)Cc1cnc(C)nc1N)N(C=O)Cc1cnc(C)nc1N`, the Potency result was “inactive”.

For `COc1ccc(-c2cc(=O)c3c(O)cc(O[C@@H]4O[C@H](CO[C@@H]5O[C@@H](C)[C@H](O)[C@@H](O)[C@H]5O)[C@@H](O)[C@H](O)[C@H]4O)cc3o2)cc1O`, the Potency result is “inactive”.

In the case of `CCN(CC)CC(=O)Nc1c(C)cccc1C`, the Potency result was “inactive”.

`CCCCCCCCCCl`: the Potency result is “inactive”.

Consider `N[C@@H](CCC(=O)N[C@@H](CS)C(=O)NCC(=O)O)C(=O)O`, for which the Potency entry was “inactive”.

For the compound `CC(C)C(=O)OCCc1ccccc1`, the Potency result was “inactive”.

With `COc1ccc(S(=O)(=O)N2c3ccc(Cl)cc3[C@@](O)(c3ccccc3Cl)[C@H]2C(=O)N2CCC[C@@H]2C(N)=O)cc1OC`, the Potency result was “inactive”.

In the case of `Cc1ccccc1C(=O)Nc1ccc(C(=O)N2CCCC(N(C)C)c3ccccc32)cc1` (configuration not stated), the Potency entry is “inactive”.

On to `CC(=O)OC(C)OC(=O)C(C)c1ccc(-c2ccccc2)c(F)c1` (configuration not stated), for which the Potency result is “inactive”.
